# Reference: PubChem BioAssay (Tox21)
# Results filed as inconclusive are left out. Entries that show only a call come without a potency. Activity calls are given as the source filed them. Calls follow the shape of the full dose curve.
# Target: Peroxisome proliferator-activated receptor delta (Homo sapiens) (UniProt Q03181)
# Experiment: qHTS assay to identify small molecule agonists of the peroxisome proliferator-activated receptor delta (PPARd) signaling pathway (AID 743212)
# Details: HEK293H PPARd-UAS-bla, beta-lactamase FRET ratio, 17 h; series mostly up to 62.6 µM
# Excerpt: U.S. Tox21 Program National Center for Advancing Translational Sciences [NCATS] NIH Chemical Genomics Center [NCGC] U.S. Environmental Protection Agency [EPA] National Institutes of Environmental Health Sciences [NIEHS] National Toxicology Program [NTP] U.S. Food and Drug Administration [FDA] Tox21 Assay Overview: The peroxisome proliferator-activated receptors (PPARs) are lipid-activated transcription factors of the nuclear receptor superfamily with three distinct subtypes namely PPAR alpha, PPAR delta (PPARd) and PPAR gamma. All these subtypes heterodimerizes with Retinoid X receptor (RXR) and have different physiological functions. […] To identify the compounds that activate PPAR-delta signaling, GeneBLAzer PPAR delta UAS-bla HEK293H cell line (Invitrogen, Carlsbad, CA, USA) containing a beta-lactamase reporter gene under the control of an Upstream Activator Sequence (UAS) was used to screen the Tox21 compound library.
# Tox21 Assay Protocol Summary: PPARd-bla cells were dispensed at 3000 cells/6uL/well in 1536-well black wall/clear bottom plates using a Multidrop Combi (Thermo Fisher Scientific, Waltham, MA) dispenser. After the assay plates were incubated at 37 C and 5% CO2 for 5 h, 23 nL of compounds dissolved in DMSO, positive controls or DMSO only was transferred to the assay plate by a Pintool station (Kalypsys, San Diego, CA). The assay plates were incubated at 37C for 17 h. After 1 uL of LiveBLAzerTM B/G FRET substrate was added using a Bioraptr Flying Reagent Dispenser (FRD) workstation (Beckman Coulter, Indianapolis, IN, USA), the plates were incubated at room temperature for 2 h, and fluorescence intensity was measured by an Envision plate reader (PerkinElmer, Shelton, CT).
# Peroxisome proliferator-activated receptor delta (Homo sapiens), sequence (Q03181 whole entry, looked up): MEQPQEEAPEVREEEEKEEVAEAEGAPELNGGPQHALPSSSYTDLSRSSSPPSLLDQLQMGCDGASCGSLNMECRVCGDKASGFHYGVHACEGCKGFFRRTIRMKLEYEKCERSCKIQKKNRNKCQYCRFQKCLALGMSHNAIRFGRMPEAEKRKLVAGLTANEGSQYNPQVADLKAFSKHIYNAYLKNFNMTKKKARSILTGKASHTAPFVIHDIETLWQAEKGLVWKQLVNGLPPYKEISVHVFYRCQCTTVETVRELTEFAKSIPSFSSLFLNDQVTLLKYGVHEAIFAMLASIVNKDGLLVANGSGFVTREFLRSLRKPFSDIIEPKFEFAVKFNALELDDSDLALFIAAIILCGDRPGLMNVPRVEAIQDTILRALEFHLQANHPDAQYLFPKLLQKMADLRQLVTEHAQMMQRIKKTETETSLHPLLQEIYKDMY
row,SMILES,Potency
1,O=C(O)[C@H](O)[C@@H](O)C(=O)O,inactive
2,CC(C)NCC(O)c1ccccc1Cl (stereo not given),inactive
3,O=c1[nH]c2cc(Cl)ccc2n1C1CCNCC1,inactive
4,O=c1c2ccccc2c(=O)c2c1cc(Cl)c1[nH]c3c([nH]c12)c(Cl)cc1c(=O)c2ccccc2c(=O)c13,inactive
5,O=C(Cl)c1ccccc1F,inactive
6,c1ccc(N=NNc2ccccc2)cc1,inactive
7,O=[N+]([O-])c1ccc(CCl)cc1,inactive
8,N#Cc1ccc(N(CC(N)=O)CC(F)(F)F)cc1C(F)(F)F,inactive
9,CCOP(=O)(Sc1ccccc1)Sc1ccccc1,inactive
10,CCN(CC)CCc1c[nH]c2ccccc12,inactive
11,CCC1COC(Cn2cncn2)(c2ccc(Cl)cc2Cl)O1 (stereo not given),inactive
12,CO/N=C(\C(=O)OC)c1ccccc1CO/N=C(\C)c1cccc(C(F)(F)F)c1,inactive
13,CC(C)=CCN1CC[C@@]2(C)c3cc(O)ccc3C[C@@H]1[C@@H]2C,inactive
14,CCCCc1ccccc1,inactive
15,C=CC(=C)C,inactive
16,CNC(=O)CSP(=O)(OC)OC,inactive
17,CN(C)c1ccc(N)cc1,inactive
18,CCOP(=S)(OCC)SC(CCl)N1C(=O)c2ccccc2C1=O (stereo not given),inactive
19,O=[N+]([O-])c1ccc(Cl)c(Cl)c1Cl,inactive
20,CCNS(=O)(=O)C(F)(F)C(F)(F)C(F)(F)C(F)(F)C(F)(F)C(F)(F)C(F)(F)C(F)(F)F,inactive

row,SMILES,Potency
1,CC(C)N(C(=O)SC/C(Cl)=C/Cl)C(C)C,inactive
2,ClC1(Cl)C2(Cl)C3(Cl)C4(Cl)C(Cl)(Cl)C5(Cl)C3(Cl)C1(Cl)C5(Cl)C24Cl (stereo not given),inactive
3,Oc1ccc(Cl)c(Cl)c1,inactive
4,CC1(C)[C@H](/C=C2\CCSC2=O)[C@@H]1C(=O)OCc1coc(Cc2ccccc2)c1,inactive
5,ClCBr,inactive
6,Clc1ccc(C(Cl)(Cl)Cl)cc1Cl,inactive
7,CC(C)=CC1C(C(=O)OC(C#N)c2cccc(Oc3ccccc3)c2)C1(C)C (stereo not given),inactive
8,CN=C=O,inactive
9,CC(Cc1ccccc1)N(C)Cc1ccco1 (stereo not given),inactive
10,CCNc1nc(NC(C)C(C)C)nc(SC)n1 (stereo not given),inactive
11,COC(=O)/C=C(\C)OP(=O)(OC)OC,inactive
12,FC(F)C(F)(F)OCC(Cn1cncn1)c1ccc(Cl)cc1Cl (stereo not given),inactive
13,CSC(=O)c1c(C(F)F)nc(C(F)(F)F)c(C(=O)SC)c1CC(C)C,inactive
14,CC(Cc1ccc2c(c1)OCO2)NO (stereo not given),inactive
15,C=CCOC(=O)c1ccccc1N,inactive
16,Clc1ccc(C2(Cn3cncn3)OCCO2)c(Cl)c1,inactive
17,COP(=S)(NC(C)C)Oc1ccc(C)cc1[N+](=O)[O-] (stereo not given),inactive
18,CNC(=O)Oc1cc(C)cc(C(C)C)c1,inactive
19,CC1(C)C(C=C(Cl)Cl)C1C(=O)OC(C#N)c1ccc(F)c(Oc2ccccc2)c1 (stereo not given),inactive
20,COCCC#N,inactive
